{"source": "the OligoGym collection"}
{"target": "L1TD1", "experiment": "pooled miR-30 sensor sort-seq; sequence = guide strand", "conditions": "shRNA"}
{"sequence": "ATCATTACTATTGTATTCGTTA", "sensor-assay potency score (higher = more potent)": -0.576}
{"sequence": "TTGGATGTTAGTTCTTCTGTGT", "sensor-assay potency score (higher = more potent)": 0.173}
{"sequence": "ATTTGCTGAAACTCTGTCCTAC", "sensor-assay potency score (higher = more potent)": 0.491}
{"sequence": "TTAAATCTAATACCGGAGCTAT", "sensor-assay potency score (higher = more potent)": -1.12}
{"sequence": "TTGAATTTCCATTAAGACCTTA", "sensor-assay potency score (higher = more potent)": 0.102}
{"sequence": "TCTTTCTTCAAGTATGTCCATT", "sensor-assay potency score (higher = more potent)": -0.922}
{"sequence": "TTCTTTGACAAATTCATCCTCT", "sensor-assay potency score (higher = more potent)": 0.858}
{"sequence": "TACTTCTCAAGTTTTCTTCTGT", "sensor-assay potency score (higher = more potent)": 0.707}
{"sequence": "TTGATCTTCTAGACTGTCTATT", "sensor-assay potency score (higher = more potent)": -0.179}
{"sequence": "TATTTCTCCAGCTCTATGCTTT", "sensor-assay potency score (higher = more potent)": -0.459}
{"target": "LAMA2", "experiment": "pooled miR-30 sensor sort-seq; sequence = guide strand", "conditions": "shRNA"}
{"sequence": "TACATCTTTAGCTGTGTCGTTG", "sensor-assay potency score (higher = more potent)": -0.19}
{"sequence": "TAGTTTATTGTAATTCTTCTTC", "sensor-assay potency score (higher = more potent)": -0.313}
{"sequence": "TTTGTGAGCAAACATCATCAAG", "sensor-assay potency score (higher = more potent)": -1.56}
{"sequence": "TTACATATCAGACAGGAGCCAG", "sensor-assay potency score (higher = more potent)": -0.545}
{"sequence": "TTTATTGTAATTCTTCTTCAGG", "sensor-assay potency score (higher = more potent)": -0.611}
{"sequence": "TTTGAGTTTATCTATTAGCCGG", "sensor-assay potency score (higher = more potent)": -0.671}
{"sequence": "TTGAGTTTATCTATTAGCCGGT", "sensor-assay potency score (higher = more potent)": 0.45}
{"sequence": "TATCCAAGAAGTCTTCTCGGGT", "sensor-assay potency score (higher = more potent)": -0.905}
{"sequence": "TAAATGTCAACTGTCCTCCTAC", "sensor-assay potency score (higher = more potent)": 0.301}
{"sequence": "TTGATTGCAGATTCGACACTGC", "sensor-assay potency score (higher = more potent)": 0.517}
{"sequence": "TTACATAATAGGCCTGTCCAGT", "sensor-assay potency score (higher = more potent)": -0.57}
{"sequence": "TTAAGTAACAATACATTAGTAT", "sensor-assay potency score (higher = more potent)": -0.0119}
{"target": "LAMB3", "experiment": "pooled miR-30 sensor sort-seq; sequence = guide strand", "conditions": "shRNA"}
{"sequence": "TCTGACATCTTCCTCCATCTGG", "sensor-assay potency score (higher = more potent)": -0.297}
{"sequence": "TAGGTCACAGCGCTCTCCCTGC", "sensor-assay potency score (higher = more potent)": -0.878}
{"sequence": "TTCTGCAGAACAGTAGCTGAGT", "sensor-assay potency score (higher = more potent)": -0.497}
{"sequence": "TTTGACTTTGAGTTGCTGGAAT", "sensor-assay potency score (higher = more potent)": -0.395}
{"sequence": "TCTTGAAGCTGGAATCTCCTGT", "sensor-assay potency score (higher = more potent)": 0.664}
{"sequence": "TTACTAGCTACACACCAGGGGT", "sensor-assay potency score (higher = more potent)": -0.82}
{"sequence": "TTTGCATCTAGGATCCGGGAGG", "sensor-assay potency score (higher = more potent)": -1.03}
{"sequence": "TCTTCTGCAGAACAGTAGCTGA", "sensor-assay potency score (higher = more potent)": -1.16}
{"sequence": "TAGGCTGTGCTCAGCATCCGGA", "sensor-assay potency score (higher = more potent)": -0.616}
{"sequence": "TTTTTTGACTTTGAGTTGCTGG", "sensor-assay potency score (higher = more potent)": 0.33}
{"sequence": "TTATTCTCTCAAATCCCTCTTG", "sensor-assay potency score (higher = more potent)": -0.105}
{"sequence": "TATTTTTTCAAACTGCTCCCTC", "sensor-assay potency score (higher = more potent)": 0.433}
{"target": "LAMB4", "experiment": "pooled miR-30 sensor sort-seq; sequence = guide strand", "conditions": "shRNA"}
{"sequence": "TTCAACACAGTTGTGAAGCTGA", "sensor-assay potency score (higher = more potent)": 0.732}
{"sequence": "TTTGACTGTAGAGTCTTGGGTA", "sensor-assay potency score (higher = more potent)": 0.734}
{"sequence": "TAGTCCTGTAGTGCTTGTCTTA", "sensor-assay potency score (higher = more potent)": -1.22}
{"sequence": "TTTGTTAGTCCTGTAGTGCTTG", "sensor-assay potency score (higher = more potent)": 0.084}
{"sequence": "TTCACTTATACTTTCGATCTGA", "sensor-assay potency score (higher = more potent)": 0.249}
{"sequence": "TTAGCTGTTTAACTTTTCCTAA", "sensor-assay potency score (higher = more potent)": -0.989}
